From publication PMC5540273 (PLoS ONE, 2017)

Tests used:
Conditions in all cases: concentration: 1 μM, replicates: in singlicate; n = 1
CAMK1 = tested on: CAMK1
CAMK2A = tested on: CAMK2A
CAMK2B = tested on: CAMK2B
CAMK2D = tested on: CAMK2D
CAMK2G = tested on: CAMK2G
CAMK4 = tested on: CAMK4
CAMKK1 = tested on: CAMKK1
CAMKK2 = tested on: CAMKK2
CASK = tested on: CASK
CDC2L1 = tested on: T1, CDC2L1
T1 construct: gene CDK11B

CDC2L2 = tested on: CDC2L2
CDC2L5 = tested on: T2, CDC2L5
T2 construct: gene CDK13

CDK11 = tested on: T3, CDK11
T3 construct: gene CDK19

CDK2 = tested on: CDK2
CDK3 = tested on: CDK3
CDK4-cyclinD1 = tested on: CDK4-cyclinD1
CDK4-cyclinD3 = tested on: CDK4-cyclinD3
CDK4 = tested on: CDK4
CDK5 = tested on: CDK5
CDK7 = tested on: CDK7
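Note: KINOMEscan kinase panel screen.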

Row | SMILES | %Inh (CAMK1) [%] | %Inh (CAMK2A) [%] | %Inh (CAMK2B) [%] | %Inh (CAMK2D) [%] | %Inh (CAMK2G) [%] | %Inh (CAMK4) [%] | %Inh (CAMKK1) [%] | %Inh (CAMKK2) [%] | %Inh (CASK) [%] | %Inh (CDC2L1) [%] | %Inh (CDC2L2) [%] | %Inh (CDC2L5) [%] | %Inh (CDK11) [%] | %Inh (CDK2) [%] | %Inh (CDK3) [%] | %Inh (CDK4-cyclinD1) [%] | %Inh (CDK4-cyclinD3) [%] | %Inh (CDK4) [%] | %Inh (CDK5) [%] | %Inh (CDK7) [%]
1 | CN(c1ccc(NC(=O)Nc2cc(C(F)(F)F)ccc2F)cc1)c1ccnc(Nc2ccc(S(N)(=O)=O)cc2)n1 [GW809893] | 48 | 0 | 4 | 1 | 9 | 0 | 16 | 15 | 35 | 88 | 94 | 83 | 98.8 | 99.7 | 99 | 14 | 5 | 0 | 97.1 | 95.3
2 | CC(=O)Nc1nc2cnc(Nc3cc(NC(=O)c4cccc(C5(C#N)CC5)c4Cl)ccc3C)nc2s1 | 35 | 13 | 0 | 0 | 10 | 0 | 14 | 12 | 0 | 43 | 33 | 17 | 23 | 0 | 0 | 0 | 0 | 0 | 0 | 0
3 | Cl.Cl.NCC(C(=O)Nc1cc(Br)c(-c2ccnc3[nH]ccc23)s1)c1ccccc1 (stereo not shown) [GSK1269851] | 0 | 100 | 100 | 8 | 12 | 0 | 8 | 0 | 25 | 1 | 4 | 0 | 17 | 0 | 5 | 0 | 2 | 15 | 0 | 24
4 | Cc1occc1-c1ncc(OC[C@@H](N)Cc2c[nH]c3ccccc23)cc1-c1ccc2[nH]nc(C)c2c1.O=C(O)C(F)(F)F [GSK682037] | 25 | 20 | 27 | 47 | 52 | 0 | 19 | 16 | 11 | 0 | 6 | 0 | 35 | 0 | 2 | 0 | 0 | 0 | 0 | 30
5 | Fc1ccc(-c2ncn(C3CCNCC3)c2-c2ccnc(Oc3ccc(-c4ccccc4)cc3)n2)cc1 [SB-245391] | 30 | 20 | 0 | 14 | 17 | 0 | 22 | 20 | 7 | 11 | 9 | 43 | 22 | 19 | 26 | 0 | 34 | 15 | 0 | 41
6 | CN1CCN(CCCNc2nccc(-c3c(-c4ccc(F)cc4)nn4cc(C(F)(F)F)ccc34)n2)CC1 [GW621581] | 5 | 0 | 0 | 0 | 0 | 0 | 0 | 0 | 0 | 0 | 0 | 0 | 0 | 0 | 0 | 0 | 0 | 0 | 0 | 0
7 | COc1cc2c(cc1OCCN1CCNCC1)ncc1c3ccc(C#N)cc3[nH]c21 | 10 | 96.8 | 86 | 88 | 79 | 0 | 80 | 64 | 25 | 14 | 0 | 8 | 24 | 0 | 17 | 31 | 0 | 6 | 3 | 99.7
8 | NCCCC(NC(=O)c1cc(Br)c(-c2ccnc3[nH]ccc23)s1)c1ccccc1.O=C(O)C(F)(F)F.O=C(O)C(F)(F)F (stereo not shown) [GSK1287544] | 13 | 0 | 0 | 0 | 10 | 0 | 30 | 8 | 0 | 0 | 0 | 0 | 45 | 0 | 10 | 0 | 2 | 5 | 6 | 4
9 | Clc1ccc(-c2nn3ncccc3c2-c2ccnc(Nc3ccc4c(c3)OCCO4)n2)cc1 [GW829116] | 0 | 0 | 0 | 0 | 0 | 3 | 0 | 0 | 15 | 0 | 0 | 0 | 0 | 0 | 0 | 0 | 0 | 0 | 7 | 0
10 | Cc1ccc(S(=O)(=O)Nc2ccc(Nc3nccc(Nc4cccc5[nH]ncc45)n3)cc2)cc1 [GSK581271] | 24 | 0 | 0 | 4 | 8 | 0 | 0 | 9 | 45 | 0 | 0 | 0 | 0 | 21 | 17 | 0 | 0 | 15 | 0 | 0
11 | FC(F)(F)c1ccc(/C=C/c2cncnc2Nc2ccc3[nH]c(Cc4ccccc4)nc3c2)cc1 [GW709199] | 0 | 34 | 36 | 3 | 8 | 0 | 19 | 0 | 10 | 0 | 0 | 6 | 10 | 0 | 50 | 23 | 0 | 6 | 0 | 0
12 | Nc1ncc(-c2ccc3nccc(-c4ccncc4)c3c2)cc1S(=O)(=O)N1CCOCC1 [GSK1627798] | 27 | 0 | 0 | 0 | 49 | 0 | 57 | 78 | 48 | 0 | 0 | 0 | 40 | 1 | 6 | 0 | 47 | 0 | 0 | 72
13 | Cc1ccc(C)c(NC(=O)NC2CCN(c3ccnc(Nc4ccc(F)cc4)n3)C2)c1 (stereo not shown) [GSK1379720] | 2 | 0 | 0 | 19 | 4 | 0 | 0 | 0 | 9 | 0 | 0 | 0 | 57 | 0 | 10 | 37 | 0 | 35 | 0 | 0
14 | Nc1n[nH]c2cnc(-c3ccccc3)cc12 [SB-642124] | 5 | 0 | 13 | 17 | 22 | 0 | 1 | 0 | 26 | 0 | 0 | 0 | 0 | 0 | 9 | 23 | 47 | 27 | 0 | 22
15 | CN(C)Cc1ccc(-c2ccc3c(Nc4ccc(Oc5ccccn5)cc4)ccnc3c2)o1 [GW567148] | 27 | 0 | 0 | 0 | 15 | 0 | 0 | 0 | 0 | 0 | 0 | 0 | 0 | 0 | 0 | 0 | 0 | 25 | 0 | 62
16 | COc1cccc(C(=O)Nc2cccc(Oc3ccc4nc(NC(=O)C5CC5)cn4n3)c2)c1 | 16 | 11 | 18 | 15 | 0 | 8 | 6 | 0 | 3 | 0 | 17 | 2 | 8 | 0 | 0 | 1 | 0 | 0 | 0 | 0
17 | COc1cccc(C2=C(Nc3ccc(Cl)c(C(=O)O)c3)C(=O)NC2=O)c1 [SB-390769] | 0 | 0 | 0 | 3 | 1 | 0 | 0 | 0 | 100 | 0 | 0 | 0 | 100 | 9 | 25 | 7 | 100 | 0 | 0 | 0
18 | COc1cc(Nc2ncc3c(C)nc(-c4cc5ccccc5[nH]4)n3n2)cc(OC)c1OC [GW869516] | 19 | 1 | 8 | 6 | 1 | 0 | 13 | 9 | 0 | 5 | 8 | 0 | 1 | 0 | 31 | 22 | 0 | 0 | 0 | 0
19 | CCn1c(-c2nonc2N)nc2c(C#CC(C)(C)O)nc(OC[C@H](N)c3ccccc3)cc21 [GSK943949] | 0 | 0 | 0 | 0 | 0 | 0 | 0 | 0 | 25 | 0 | 0 | 2 | 0 | 0 | 0 | 0 | 8 | 0 | 9 | 5
20 | CN1CCN(Cc2cccc(-c3ccc4c(Nc5ccc(Oc6ccccc6)cc5)ccnc4c3)c2)CC1 [GW578342] | 27 | 1 | 0 | 5 | 10 | 0 | 0 | 0 | 1 | 0 | 16 | 0 | 0 | 0 | 2 | 0 | 0 | 34 | 0 | 5
